Compound activity deposited in PubChem by National Center for Advancing Translational Sciences (NCATS).
HepG2 viability = counter-screen for TGF-b inhibitors: cytotoxicity in HepG2 cells. Potency, µM (series often up to 46.1 µM), without a hit: top-dose activity change, negative = cytotoxicity, usual class: cytotoxic. AID 588856. HepG2 CAGA-GFP viability, ATP luminescence, 18 h. 410,000 tested, 0.76% active
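HepG2 CAGA-GFP cells (1000/well, DMEM with 1% FBS) received compound, then TGF-beta at 500 pg/mL final, and were incubated 18 hours at 37 degrees C. Viability was read by CellTiter-Glo luminescence. Media-only wells were set as complete cell-killing and DMSO as no toxicity.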
TGFb inhibitor = TGF-b pathway inhibition. Potency, µM (top dose mostly 46.1 µM), for inactives: top-dose activity, negative = inhibition, usual class: inhibitors. AID 588855. 410,000 tested, 1.2% active. HepG2 CAGA-GFP TGF-b/SMAD3 reporter, GFP fluorescence, 18 h; TGF-beta stimulated, 500 pg/mL final; also: % is scaled to controls: 0 for no effect and ±100 for the full control effect; nearly all actives have a fitted effect of over 65% in size
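GFP signal (ex488/em500-530) from TGF-beta-stimulated HEPG2 CAGA-GFP cells, 500 pg/mL final, 18 h at 37 degrees C in DMEM plus 1% FBS, normalized to unstimulated and DMSO-stimulated controls.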
ATXN viability = cell viability loss in ATXN counter-screen; Potency, µM (titrated, usually from 56.7 µM), hits mostly cytotoxic; 400,000 tested, 0.49% active; S2 cells (HEK-293 line with an ATXN2-luciferase reporter) viability, CellTiter-Fluor protease fluorescence, 24 h; also: nearly all actives have a fitted effect of over 40% in size
A549 viability = kills or reduces viability of A549 cells in Nrf2 counter-screen | A549 ARE-Fluc cells, CellTiter-Fluor viability, 18-24 h | 390,000 tested, 0.16% active | Potency, µM (series often up to 46 µM), inactives show at the highest dose activity change, negative = cytotoxicity, usual class: inhibitors; also: % is scaled to controls: 0 for no effect and ±100 for the full control effect
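A549 ARE-Fluc cells in 5% FBS OPTI-MEM, 5000 cells/well, rested 2 h then exposed to compounds in concentration-response for 18-24 h at 37 °C. Viability by CellTiter-Fluor fluorescence (Ex 405/Em 525) after 30 min; luciferase luminescence (BugLite, 15 min, RT) read afterwards.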
ATXN2 expr inh = reduces ATXN2 reporter expression in HEK-293 cells; HEK-293 ATXN2-luciferase reporter, luminescence, 24 h; Potency, µM (highest dose often 57 µM), without a hit: at the top dose activity change, negative = inhibition, most hits filed as inhibitors; 360,000 tested, 0.72% active; AID 1745845; also: % is scaled to controls: 0 for no effect and ±100 for the full control effect; nearly all actives have a fitted effect of over 55% in size
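qHTS (up to 57 uM final) was run with 24 h compound exposure of reporter cells at 37 °C. Each well was multiplexed: SteadyGlo luminescence measured ATXN2-luciferase expression after a fluorogenic Gly-Phe-AFC viability readout (25 uM final).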
Nrf2 inh = inhibitors of Nrf2 signaling | A549 ARE-Fluc reporter, luciferase luminescence, 18-24 h | Potency, µM (highest dose often 46 µM), inactives show at the highest dose activity change, negative = inhibition, most hits filed as inhibitors | 360,000 tested, 2.1% active; also: % is scaled to controls: 0 for no effect and ±100 for the full control effect; nearly all actives have a fitted effect of over 60% in size
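Cells were seeded and rested 2 h, then exposed to compounds for 18-24 h. CellTiter-Fluor was read first as a viability measure. BugLite was added 15 min before the final luminescent read of ARE-luciferase activity in A549 cells.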
Active calls of the source: *; i = inactive; ? = inconclusive; . = not tested or not shown; ! = not confirmed by another sample; [ ] = another dose, or the depositor's remark. Sampled rows, rich in hits. Any-hit rate of the full collection: about 3.8%. Calls follow the shape of the dose curve; as a rule, active = well fitted curve in the direction sought with a large enough effect; inconclusive = small, poorly fitted or top-dose-only effect, or another doubt; inactive = no such curve, though single readings can be large; an effect the other way counts as inactive or inconclusive. Potency is read from the fitted curve at half-maximal effect.

SMILES | HepG2 viability | TGFb inhibitor | ATXN viability | A549 viability | ATXN2 expr inh | Nrf2 inh
C=C1C(=O)OC2C=C(CO)C3OC3C3OC3(C)CC(OC(=O)/C(=C/C)COC(C)=O)C12 (stereo unspecified) | -66% | ? | . | ? | ? | 23µM*
CN(C)c1ccc(S(=O)(=O)N2CCC(Cc3ccccc3)CC2)cn1 | 0% | -7% | i | -4% | . | 21µM*
COc1ccc(CCNc2ncnc3onc(C)c23)c(OC)c1 | -9% | -4% | i | 0% | ? | ?
COc1cc(-c2noc(C)c2C#Cc2ccccn2)cc(OC)c1OC | 3% | ? | ? | 0% | -16% | 6%
CCOc1ccc(C(=O)Nc2ccc(C(=O)N3CCOCC3)cc2)c(OCC)c1 | 24% | 1% | i | -2% | -10% | -6%
O=C(NC(Cc1ccccc1)C(=O)O)/C(=C/c1ccc(Cl)cc1)NC(=O)c1ccco1 (stereo unspecified) | -6% | 24% | i | 5% | -9% | ?
COc1ccc(CCNC(=O)c2nc(SCc3ccccc3F)ncc2Cl)cc1OC | -27% | ? | . | -12% | . | 16µM*
CCOC(=O)C(C(=O)OCC)C(Nc1ccc(Br)cc1)c1ccccc1 (stereo unspecified) | 11µM* | ? | i | ? | -25% | ?
CCC(C)(C)c1ccc(OCCCC[n+]2ccccc2)c(C(C)(C)CC)c1 | -104% | ? | i | ? | ? | 23µM*
COc1ccccc1CC(=O)Nc1cc(OC)c(NC(=O)c2ccccc2)cc1OC | -9% | 4% | i | -17% | -14% | 15µM*
N#C/C(=C(\O)Cc1ccccc1)c1nc2ccccc2[nH]1 | -23% | -15% | ? | -2% | -25% | .
CN(C1=C(NC(=O)c2ccccc2)C(=O)c2ccccc2C1=O)C1CCS(=O)(=O)C1 (stereo unspecified) | 18µM* | 18µM* | 32µM* | -17% | ? | -17%
Cc1ccc(CNC(=O)C2CCC(=O)N2CCc2ccccc2)cc1 (stereo unspecified) | -2% | -5% | i | 0% | 2% | 5%
O=C(N/N=C\c1c(O)ccc2ccccc12)c1ccc(S(=O)(=O)N2CCCCC2)cc1 | 19% | 0% | . | -4% | 0.53µM* | ?
C[n+]1ccnc2ccccc21 | -105% | 5µM* | . | . | . | .
Cc1ccccc1S(=O)(=O)Cc1ccc(C(=O)N2CCN(c3cccc(C)c3C)CC2)o1 | -17% | ? | 18µM* | ? | 13µM* | 10µM*
CCc1ccc(C(=O)c2cn(Cc3ccc(F)cc3)c3cc(OC)c(OC)cc3c2=O)cc1 | -13% | ? | 14µM* | 21µM* | ? | -7%
C[C@H]1CN([C@@H](C)CO)C(=O)CCCn2cc(nn2)CO[C@@H]1CN(C)S(=O)(=O)c1ccc(Oc2ccccc2)cc1 | -13% | 12% | i | . | 7% | .
Cc1[nH]nc2c1C(c1cc(Br)cs1)C(C#N)=C(N)O2 (stereo unspecified) | -65% | 10µM* | i | -1% | -39% | 8%
O=C(NCCCN1CCCCC1)c1[nH]c2ccccc2c1Sc1ccc(Cl)cc1 | 13µM* | ? | . | -7% | ? | 1%
Cn1c(SCc2ccccc2)nc(N)c(N=O)c1=O | 10µM* | ? | ? | -19% | . | -3%
N=c1c2c(ncn1-c1ccccc1)Oc1ccc3ccccc3c1C2c1ccc2c(c1)CCO2 (stereo unspecified) | . | . | . | 16µM* | . | ?
Cc1ccc(NC(=O)c2cc([N+](=O)[O-])ccc2N2CCOCC2)cc1S(=O)(=O)N1CCOCC1 | 6% | ? | i | -13% | -6% | -22%
O=[N+]([O-])c1cc(S(=O)(=O)C(F)(F)F)ccc1Sc1nc2ccccc2s1 | 18µM* | ? | ? | -6% | ? | 12%
COc1ccccc1N(CC(O)COc1c(C)cc(C)cc1C)S(=O)(=O)c1ccccc1 (stereo unspecified) | 11% | 13µM* | ? | -2% | -17% | 3%
SMILES | HepG2 viability | TGFb inhibitor | ATXN viability | A549 viability | ATXN2 expr inh | Nrf2 inh
O=C(NCc1cccnc1)/C(=C/c1ccc(-c2ccc(Cl)cc2)o1)S(=O)(=O)c1ccccc1 | 4.5µM* | ? | . | ? | 13µM* | 21µM*
CCC(=O)NCc1cc(-c2nn(C)c(=O)c3ccccc23)ccc1C | -7% | 17% | i | -9% | 0% | -43%
COc1ccc(/C=C2\CN(Cc3ccccc3)C/C(=C\c3ccc(OC)cc3)C2=O)cc1 | -2% | 11µM* | ? | 10% | ? | 9%
CCC1(C2CCN(Cc3ccc(C)s3)CC2)NC(=O)N(CC2COc3ccccc3O2)C1=O (stereo unspecified) | . | . | i | . | . | .
O=c1[nH]cnc(O)c1C(c1ccc2c(c1)OCO2)c1c(O)nc[nH]c1=O | -4% | -6% | i | 7% | . | 20%
Cc1cc(NC(=O)CN2C(=O)NC(c3ccccc3)(c3ccc(C)c(C)c3)C2=O)no1 (stereo unspecified) | -22% | -26% | i | 0% | . | 2%
CCOC(=O)Cc1csc(-n2sc3ccccc3c2=O)n1 | 4% | 9% | ? | 1% | 8% | 14%
C=CCC[C@H](Cc1ccc(F)cc1)C(=O)OC[C@H](Cc1c[nH]c2ccccc12)NC(=O)[C@@H](CC=C)CC(=O)N(CCO)Cc1ccccc1 | -33% | ? | . | ? | 0% | ?
CC(C)(C)c1ccc(O)c(O)c1 | -31% | -3% | 71µM*! | -1% | 40µM*! | 0%
CCCS(=O)(=O)c1c(S(=O)(=O)CCC)c2cc(C(C)(C)C)ccn2c1C(=O)c1ccc(OC)c(OC)c1 | -14% | 0% | . | 6% | . | -2%
CC1(CCC(=O)O)C(=O)CCC2C1CCC1(C)C2CCC1(C)O (stereo unspecified) | -1% | ? | i | 7% | 7% | 9%
CCN(CC)S(=O)(=O)c1nnc(NC(=O)COc2ccccc2)s1 | -3% | -36% | . | 9% | . | ?
COc1cc(OC)cc(-c2cc3nc(C)c(CCC(=O)Nc4ccccc4OC)c(C)n3n2)c1 | -34% | ? | ? | -3% | ? | ?
O=C(NCCc1ccccc1)C(c1cccs1)N(C(=O)c1csnn1)C1CC1 (stereo unspecified) | -3% | -19% | i | -13% | 13% | 15%
O=C(Nc1nc(-c2ccccn2)cs1)c1ccc(Cl)s1 | -15% | ? | i | ? | ? | 2.6µM*
Clc1cccc(-n2ncc3c(NC4CCCCC4)ncnc32)c1 | -45% | ? | ? | -4% | 15% | .
Cc1oc(-c2ccccc2Cl)nc1CS(=O)CC(=O)NCc1ccc(Cl)cc1 (stereo unspecified) | -18% | 8.9µM* | i | 0% | -3% | -7%
O=C1C(=O)N(CCS(=O)(=O)c2ccccc2)c2ccc(Cl)cc21 | -106% | 22µM* | i | -4% | -14% | 9%
